# Assay results reported in the supplement of paper PMC6805474.
# Tests used:
# [1] = test system: Schistosoma mansoni schistosomula (LE); experiment: XTT viability relative to DMSO control; higher = more viable (less active); settings: 72 h; 10 µM
# Procedure: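 XTT/PMS was then added for a further 24 h (72 h total) and A450 was read. % viability = (sample - heat-killed control)/(DMSO control - heat-killed control) x 100, from duplicate wells in two independent experiments.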
# [2] = test system: Schistosoma mansoni schistosomula (NMRI); experiment: phenotypic severity score (0-4); higher = more antischistosomal effect, active = 2 or more; settings: 10 µM
# [3] = test system: Schistosoma mansoni schistosomula (Liberian); experiment: drug effect (1 - score/DMSO control score) (fraction); higher = more antischistosomal effect, active = 0.5 or more; extreme values may be limits of the assay; settings: 10 µM
# Method in brief: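 A plate was valid only if its 0.1% DMSO wells averaged a score of at least 2. Those wells ran beside duplicate wells in which 50 Liberian-strain Schistosoma mansoni schistosomula each, transformed mechanically from cercariae and pre-incubated at least 12 h, met 10 µM compound in Medium 199 with 5% FCS at 37 °C, 5% CO2. Scoring was visual at 10× at 24, 48 and 72 h, from 3 (normal) to 0 (dead) in quarter-point steps. Drug effect was derived from the mean test-well score against the mean DMSO-well score, with negatives set to zero.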
# 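For phenotypic severity score (0-4) in this document: visual microscopic scoring of shape, motility and density changes versus 0.5% DMSO solvent controls, one point per descriptor, degeneracy or death scored 4, mean of duplicate wells.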
Compound,XTT viability [1] [%],phenotypic severity score ([2]; 24 h),phenotypic severity score ([2]; 48 h),phenotypic severity score ([2]; 72 h),drug effect ([3]; 24 h),drug effect ([3]; 48 h),drug effect ([3]; 72 h)
CCC(=O)Nc1ccccc1C(=O)Nc1ccccn1,87.3,1 (inactive),0 (inactive),0 (inactive),0.136 (inactive),0.3 (inactive),0.236 (inactive)
CCc1nc2ccc(Cl)cn2c1C(=O)NCc1ccc(N2CCC(c3ccc(OC(F)(F)F)cc3)CC2)cc1,66.8,1 (inactive),0 (inactive),0 (inactive),0.105 (inactive),0.0556 (inactive),< 0 (inactive)
COc1cccc(NC(=O)c2c(NC(=O)c3cccnc3)sc3c2CCC3)c1,94.4,0 (inactive),0 (inactive),0 (inactive),0.25 (inactive),0.222 (inactive),0.438 (inactive)
COc1ccc(N(CCc2cccc(C)n2)C(C)=O)cc1,114,1 (inactive),1 (inactive),0 (inactive),0.15 (inactive),0.135 (inactive),0.0909 (inactive)
CC(=O)Nc1ccc(NC(=O)c2cc(-c3cc(Cl)ccc3O)[nH]n2)cc1,94.2,0 (inactive),0 (inactive),0 (inactive),0.227 (inactive),0.15 (inactive),0.127 (inactive)
CN1CCN(c2cc(-c3ccc(F)cc3)nc(-c3ccncc3)n2)CC1,63,0 (inactive),0 (inactive),0 (inactive),0.182 (inactive),0.35 (inactive),0.345 (inactive)
O=C(Nc1ccc(N2CCNCC2)nc1)c1oc(-c2ccccc2)nc1C(F)(F)F,69.7,0 (inactive),0 (inactive),0 (inactive),0.0811 (inactive),0.389 (inactive),0.625 (active)
CNCCC(Oc1ccc(C(F)(F)F)cc1)c1ccccc1 (stereo not drawn),20.4,0 (inactive),0 (inactive),0 (inactive),0.05 (inactive),0.0811 (inactive),0.333 (inactive)
COc1cccc(OCC(=O)c2ccc(Br)cc2)c1,101,0 (inactive),0 (inactive),0 (inactive),0.182 (inactive),0.2 (inactive),0.127 (inactive)
CO[C@@H](C(=O)N1Cc2[nH]nc(NC(=O)c3ccc(N4CCN(C)CC4)cc3)c2C1)c1ccccc1,97.4,0 (inactive),0 (inactive),0 (inactive),0.15 (inactive),0.243 (inactive),0.278 (inactive)
CC1COC2(CCN(c3nc(=O)c4cc(C(F)(F)F)cc([N+](=O)[O-])c4s3)CC2)O1 (stereo not drawn),80,1 (inactive),0 (inactive),0 (inactive),0.136 (inactive),0.25 (inactive),0.291 (inactive)
Cc1ccc2cc(C3NC(=O)c4ccccc4N3)c(Cl)nc2c1 (stereo not drawn),99,0 (inactive),0 (inactive),1 (inactive),0.05 (inactive),0.0811 (inactive),0.111 (inactive)
CC1=NN(c2nc3ccccc3s2)C(=O)C1Cc1cccc2ccccc12 (stereo not drawn),61.8,0 (inactive),0 (inactive),0 (inactive),0.0909 (inactive),0.1 (inactive),0.127 (inactive)
FC(F)(F)c1cccc(-c2nc3c(NCc4ccncc4)nccc3[nH]2)c1,90.7,0 (inactive),0 (inactive),0 (inactive),0.15 (inactive),0.0811 (inactive),0.152 (inactive)
COc1cc2ncnc(NC3CCN(Cc4ccccc4)CC3)c2cc1OC,86.5,0 (inactive),0 (inactive),0 (inactive),0.1 (inactive),0.135 (inactive),0.0556 (inactive)
C[C@H](C(N)=O)N1CCCC[C@H]1c1ccc(OCc2cccc(F)c2)cc1,118,0 (inactive),0 (inactive),0 (inactive),0.05 (inactive),0.0811 (inactive),0.212 (inactive)
c1ccc(-c2nc(NC3CCCCC3)cc(C3CC3)n2)nc1,16.4,0 (inactive),0 (inactive),0 (inactive),< 0 (inactive),0.0811 (inactive),0.152 (inactive)
O=C(OCc1ccccc1)N1CCC(c2cc(-c3ccncc3)c(-c3ccc(F)cc3)[nH]2)CC1,124,0 (inactive),0 (inactive),0 (inactive),0.1 (inactive),0.222 (inactive),0.188 (inactive)
Cc1nnc(NC(=O)c2cn(-c3ccccc3)nc2-c2ccccc2C)o1,56.8,1 (inactive),1 (inactive),1 (inactive),< 0 (inactive),0.0811 (inactive),0.111 (inactive)
Clc1ccc(CCNc2cc(-c3ccccc3)nc3ncnn23)cc1,83.9,0 (inactive),1 (inactive),0 (inactive),0.136 (inactive),0.2 (inactive),0.127 (inactive)
Cc1ccc(-c2nc(CN(Cc3ccccn3)C(C)C)cs2)o1,84.4,0 (inactive),1 (inactive),0 (inactive),0.05 (inactive),0.222 (inactive),0.389 (inactive)
Cc1nc(-c2ccccn2)nc(N(C)CCc2ccccc2)c1Cl,20.7,1 (inactive),4 (active),4 (active),< 0 (inactive),0.189 (inactive),0.697 (active)
Cc1nn(C(=O)Nc2cccc(C(F)(F)F)c2)c(C)c1Sc1ncccn1,137,0 (inactive),0 (inactive),0 (inactive),0.15 (inactive),0.167 (inactive),0.312 (inactive)
COc1ccc2nc(C)cc(OCC(=O)NCc3ccccc3)c2c1,74.7,0 (inactive),0 (inactive),0 (inactive),0.0526 (inactive),0.0556 (inactive),< 0 (inactive)
